Experimental data reported in PubChem BioAssay.
A number with no mark means an inactive call. The rule behind the calls is not given here.

Each molecule was assayed against Pantothenate synthetase (Mycobacterium tuberculosis (strain ATCC 25618 / H37Rv)) (UniProt P9WIL5) (assay: Recombinant Mtb pantothenate synthetase (PanC) inhibitors, coupled enzyme, confirmatory (AID 375;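 note: 0% = full reaction with vehicle and 100% = no enzyme background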)). Settings: coupled enzyme assay; at 10 µM, active compounds read high.
Chain of Pantothenate synthetase (Mycobacterium tuberculosis (strain ATCC 25618 / H37Rv)) (P9WIL5 whole entry, looked up): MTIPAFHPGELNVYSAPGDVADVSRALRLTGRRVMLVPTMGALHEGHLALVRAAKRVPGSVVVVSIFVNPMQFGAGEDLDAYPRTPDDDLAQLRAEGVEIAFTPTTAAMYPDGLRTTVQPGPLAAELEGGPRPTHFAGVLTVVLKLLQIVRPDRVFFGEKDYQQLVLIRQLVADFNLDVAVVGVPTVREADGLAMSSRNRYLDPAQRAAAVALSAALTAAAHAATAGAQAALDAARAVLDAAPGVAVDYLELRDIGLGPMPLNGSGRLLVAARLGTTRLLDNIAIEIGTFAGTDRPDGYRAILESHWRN

SMILES	inhibition [%]
COc1cccc(C2CC(c3ccccc3)n3ncnc3N2)c1 (stereo not given)	8
CCN(CC)CCCN1C(=O)C(=O)/C(=C(/O)c2ccc3c(c2)OCO3)C1c1ccccn1 (stereo not given)	1
O=C(CN(CCc1ccccc1)C(=O)CN1C(=O)COc2ccccc21)NCc1ccco1	10
OCc1nc2ccccc2n1CC(O)Cn1ccc2ccccc21 (stereo not given)	1
CCOC(=O)c1c(C)oc2c1c(C=NCc1ccccn1)c(O)c1ccccc12	3
O=C1c2ccccc2C(Nc2ccc3c(c2)OCCO3)N1Cc1ccc2c(c1)OCO2 (stereo not given)	1
CC(COc1ccccc1)NC(C)C(O)c1ccc(O)cc1 (stereo not given)	0
Cc1nnc(C)c2c(C)n(Cc3ccc4c(c3)OCO4)c(C)c12	0
CC(=O)c1cnc2cc(-c3ccccc3)nn2c1C	0
CCC(=NC(C)c1ccccc1)c1c(O)n(C)c(=O)n(C)c1=O (stereo not given)	0
Cc1ccc(S(=O)(=O)N(C)c2ccc(OCC(=O)OCc3c(C)noc3C)cc2)cc1	0
COc1ccc(OC)c(Nc2cc(-c3ccccc3)nc(N)n2)c1	1
CCOC(=O)Nc1cc(OCC)c(NC(=O)C2CC2)cc1OCC	0
C=CCSC1=C(C#N)C(c2ccccc2Cl)CC(=O)N1 (stereo not given)	0
Cc1occc1-c1nnc(SCC(=O)NCC2CCCO2)n1C (stereo not given)	7
CC(C)=CC(=O)N1CCCc2ccccc21	13
Cc1ccnc2c(N3C(=O)C4C5C=CC(C5)C4(C)C3=O)cccc12 (stereo not given)	0
Cc1cc(C(=O)Cn2cncn2)c(C)n1CCc1ccc(F)cc1	1
Cc1ccc(C)c(S(=O)(=O)C(C#N)c2nc3ccccc3nc2N2CC(C)OC(C)C2)c1 (stereo not given)	0
COc1ccc(N2CCN(C(=O)CSc3nnc4n3C(C)(C)Cc3ccccc3-4)CC2)cc1	0

SMILES	inhibition [%]
CC(C)OC(=O)CSc1nc2cccnc2n1C1CCCCC1	4
O=C(Cc1ccc(S(=O)(=O)N2CCCC2)s1)Nc1nc2c(s1)CCCC2	1
CCOc1ccc(-c2nc(N)ncc2-c2ccccc2)c(O)c1	0
O=C(O)C1CSC2c3ccccc3C(=O)N12 (stereo not given)	0
CCOC(=O)C(C)(C)Sc1nc2c(cnn2-c2ccc(C)cc2)c(=O)[nH]1	0
O=C(C1CCC(N2C(=O)C3CC=CCC3C2=O)CC1)N1CCCCC1 (stereo not given)	1
O=C(CSc1nnnn1C1CCCCC1)N1CCc2ccccc21	0
COc1ccccc1NC(=O)NCCCN1CCN(c2cccc(Cl)c2)CC1	2
CCOc1ccccc1Nc1ncnc2ccccc12	6
COC(=O)c1cc(Br)c(=O)n(CCN2CCOCC2)c1	0
COc1cc(C2C(C#N)=C(N)OC3=C2C(=O)CCC3)ccc1OC(=O)N1CCOCC1 (stereo not given)	0
Cc1ccc(C)c2[nH]c(=O)c(CN(CCN3CCCC3)C(=O)Nc3cccc(Cl)c3)cc12	0
CC(C)(C)c1cc(C(=O)O)nn1-c1ccccc1	0
O=C(O)CSC1CC(=O)N(c2ccc(Cl)c(Cl)c2)C1=O (stereo not given)	0
CC1CCN(S(=O)(=O)c2ccc(NC(=O)CSc3nnnn3C)cc2)CC1	2
COCCn1c(SCC(=O)Nc2nnc(C)s2)nnc1-c1ccncc1	7
CCCC(=O)Nc1cnc(NC(=O)c2cccc(F)c2)cc1C	0
Cn1cccc1Cc1nnc(SCC(=O)NCC2CCCO2)n1-c1ccc(F)cc1 (stereo not given)	0
O=C(O)CCc1ccc(-c2ccccc2)n1CC(=O)O	0
COc1cccc(CN2CCN(C(=O)c3ccco3)CC2)c1OC	3
